# Measured values as given in PubChem BioAssay AID1159580 (chemical genetic matrix, 2015).
# Values joined by “and” are separate entries in the source; they are usually repeats but may differ in a detail not shown here. Equal values may be shown once. Hit rate of the full screen: of about 5,500 compounds, about 2,000 (36%) were called active. About 18% were inconclusive and are not listed. Some of the results follow. A number with no mark means an inactive call. No stated cut-off is given here; in the data, active means normalized growth mostly below about 0.91 (no sharp cut-off); inconclusive means no clear call, values can overlap the other calls; inactive means mostly above about 0.92.
# Assay: chemical genetic growth profiling, strain panel (AID 1159580);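 further: tested at 20 µM; growth read once vehicle control cultures reached saturation at 30 °C; 1 = growth at the plate median or of vehicle wells; lower values mean less growth of the strain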
# Details: S. cerevisiae deletion strains, growth OD
smiles,measurement,setting,value
COc1ccc(-c2coc3c(OC)c(OC)cc(O)c3c2=O)cc1,normalized growth,"locus YAL021C, strain ccr4, hits give low values",1.03
same,normalized growth,"locus YAL026C, strain drs2, hits give low values",1
same,normalized growth,"locus YAL030W, strain snc1, hits give low values",0.997
same,normalized growth,"locus YBL061C, strain skt5, hits give low values",0.999
same,normalized growth,"locus YBR009C, strain hhf1, hits give low values",1.01
same,normalized growth,"locus YBR021W, strain FUR4, hits give low values",0.838 (active)
same,normalized growth,"locus YBR023C, strain chs3, hits give low values",0.99
same,normalized growth,"locus YBR171W, strain sec66, hits give low values",1.03
same,normalized growth,"locus YBR229C, strain ROT2, hits give low values",0.988
same,normalized growth,"locus YBR231C, strain swc5, hits give low values",0.994
same,normalized growth,"locus YBR279W, strain paf1, hits give low values",0.995
same,normalized growth,"locus YCL011C, strain gbp2, hits give low values",0.998
same,normalized growth,"locus YCL016C, strain dcc1, hits give low values",1
same,normalized growth,"locus YCL029C, strain bik1, hits give low values",0.975
same,normalized growth,"locus YCL061C, strain MRC1, hits give low values",1.01
same,normalized growth,"locus YCL069W, strain vba3, hits give low values",0.999
same,normalized growth,"locus YCR088W, strain abp1, hits give low values",0.997
same,normalized growth,"locus YDL005C, strain med2, hits give low values",1
same,normalized growth,"locus YDL035C, strain GPR1, hits give low values",0.981
same,normalized growth,"locus YDL040C, strain nat1, hits give low values",1
same,normalized growth,"locus YDL074C, strain BRE1, hits give low values",0.924
same,normalized growth,"locus YDL101C, strain DUN1, hits give low values",0.988
same,normalized growth,"locus YDL185W, strain tfp1, hits give low values",1.01
same,normalized growth,"locus YDL192W, strain arf1, hits give low values",0.942
same,normalized growth,"locus YDR001C, strain nth1, hits give low values",0.997
same,normalized growth,"locus YDR069C, strain doa4, hits give low values",1
same,normalized growth,"locus YDR101C, strain arx1, hits give low values",0.947
same,normalized growth,"locus YDR137W, strain rgp1, hits give low values",0.951
same,normalized growth,"locus YDR159W, strain sac3, hits give low values",0.988
same,normalized growth,"locus YDR162C, strain NBP2, hits give low values",0.959
same,normalized growth,"locus YDR195W, strain ref2",1.05
same,normalized growth,"locus YDR297W, strain sur2, hits give low values",0.992
same,normalized growth,"locus YDR318W, strain mcm21, hits give low values",0.948
same,normalized growth,"locus YDR334W, strain swr1, hits give low values",1.01
same,normalized growth,"locus YDR335W, strain msn5, hits give low values",1
same,normalized growth,"locus YDR388W, hits give low values",0.974
same,normalized growth,"locus YDR392W, strain spt3, hits give low values",0.965
same,normalized growth,"locus YDR502C, strain sam2, hits give low values",0.95
same,normalized growth,"locus YEL003W, strain gim4, hits give low values",0.994
same,normalized growth,"locus YEL037C, strain rad23, hits give low values",1.01
same,normalized growth,"locus YEL061C, strain CIN8 (second series), hits give low values",1.01
same,normalized growth,"locus YER015W, strain faa2, hits give low values",1
same,normalized growth,"locus YER016W, strain bim1, hits give low values",1.01
same,normalized growth,"locus YER110C, hits give low values",0.959
same,normalized growth,"locus YER111C, strain swi4, hits give low values",1.03
same,normalized growth,"locus YER155C, strain BEM2 (second series), hits give low values",1.01
same,normalized growth,"locus YER155C, strain BEM2, hits give low values",0.996
same,normalized growth,"locus YER167W, strain BCK2, hits give low values",0.99
same,normalized growth,"locus YFR010W, strain ubp6, hits give low values",1.01
same,normalized growth,"locus YGL078C, strain dbp3, hits give low values",0.968
same,normalized growth,"locus YGL086W, strain mad1, hits give low values",0.954
same,normalized growth,"locus YGL167C, strain pmr1, hits give low values",1.01
same,normalized growth,"locus YGL173C, strain kem1, hits give low values",1
same,normalized growth,"locus YGL227W, strain vid30, hits give low values",1
same,normalized growth,"locus YGL240W, strain doc1, hits give low values",0.991
same,normalized growth,"locus YGL248W, strain PDE1, hits give low values",0.96
same,normalized growth,"locus YGL253W, strain hxk2, hits give low values",1.01
same,normalized growth,"locus YGR078C, strain PAC10, hits give low values",0.956
same,normalized growth,"locus YGR135W, strain pre9, hits give low values",0.928
same,normalized growth,"locus YGR229C, strain SMI1, hits give low values",0.896
same,normalized growth,"locus YGR252W, strain gcn5, hits give low values",0.74 (active)
same,normalized growth,"locus YHR013C, strain ard1, hits give low values",0.989
same,normalized growth,"locus YHR027C, strain rpn1, hits give low values",1.01
same,normalized growth,"locus YHR030C, strain SLT2, hits give low values",0.917
same,normalized growth,"locus YHR079C, strain IRE1 (second series), hits give low values",0.978
same,normalized growth,"locus YHR079C, strain IRE1, hits give low values",0.925
same,normalized growth,"locus YHR094C, strain hxt1, hits give low values",0.982
same,normalized growth,"locus YHR129C, strain ARP1, hits give low values",0.985
same,normalized growth,"locus YHR142W, strain chs7, hits give low values",0.976
same,normalized growth,"locus YHR200W, strain rpn10, hits give low values",0.941
same,normalized growth,"locus YIL066C, strain RNR3, hits give low values",0.986
same,normalized growth,"locus YIL073C, strain SPO22, hits give low values",0.9
same,normalized growth,"locus YIL125W, strain kgd1, hits give low values",0.983
same,normalized growth,"locus YIR030C, strain dcg1, hits give low values",0.961
same,normalized growth,"locus YJL092W, strain hpr5, hits give low values",1.01
same,normalized growth,"locus YJL095W, strain BCK1 (second series), hits give low values",0.995
same,normalized growth,"locus YJL095W, strain BCK1, hits give low values",0.871 and 0.958
same,normalized growth,"locus YJL115W, strain asf1, hits give low values",1.01
same,normalized growth,"locus YJL129C, strain trk1, hits give low values",0.999
same,normalized growth,"locus YJL134W, strain LCB3, hits give low values",1
same,normalized growth,"locus YJL154C, strain vps35, hits give low values",1.01
same,normalized growth,"locus YJL164C, strain tpk1, hits give low values",0.997
same,normalized growth,"locus YJL166W, strain qcr8, hits give low values",0.996
same,normalized growth,"locus YJL168C, strain set2, hits give low values",0.978
same,normalized growth,"locus YJL187C, strain SWE1 (second series), hits give low values",0.968
same,normalized growth,"locus YJL187C, strain SWE1, hits give low values",0.992
same,normalized growth,"locus YJR066W, strain TOR1, hits give low values",0.863
same,normalized growth,"locus YKL009W, strain mrt4, hits give low values",0.972
same,normalized growth,"locus YKL068W, hits give low values",0.993
same,normalized growth,"locus YKL085W, strain MDH1 (second series), hits give low values",0.979
same,normalized growth,"locus YKL085W, strain MDH1, hits give low values",0.979
same,normalized growth,"locus YKL160W, strain elf1, hits give low values",0.991
same,normalized growth,"locus YKR001C, strain vps1, hits give low values",0.871 (active)
same,normalized growth,"locus YKR026C, strain gcn3, hits give low values",1.01
same,normalized growth,"locus YKR091W, strain srl3, hits give low values",0.999
same,normalized growth,"locus YLL001W, strain dnm1, hits give low values",1.01
same,normalized growth,"locus YLL026W, hits give low values",1.01
same,normalized growth,"locus YLL041C, strain sdh2, hits give low values",1.01
same,normalized growth,"locus YLR027C, strain aat2, hits give low values",1
same,normalized growth,"locus YLR039C, strain RIC1, hits give low values",0.903
same,normalized growth,"locus YLR058C, strain SHM2, hits give low values",0.96
same,normalized growth,"locus YLR102C, strain apc9, hits give low values",0.986
same,normalized growth,"locus YLR113W, strain HOG1, hits give low values",0.949
same,normalized growth,"locus YLR221C, strain rsa3, hits give low values",0.997
same,normalized growth,"locus YLR258W, strain gsy2, hits give low values",0.982
same,normalized growth,"locus YLR262C, strain YPT6 (second series), hits give low values",0.949
same,normalized growth,"locus YLR268W, strain sec22, hits give low values",0.927
same,normalized growth,"locus YLR320W, strain mms22, hits give low values",0.993
same,normalized growth,"locus YLR330W, strain CHS5, hits give low values",0.976
same,normalized growth,"locus YLR342W, strain FKS1, hits give low values",1
same,normalized growth,"locus YLR357W, strain rsc2, hits give low values",0.989
same,normalized growth,"locus YLR370C, strain arc18, hits give low values",1
same,normalized growth,"locus YLR371W, strain rom2, hits give low values",0.945
same,normalized growth,"locus YLR384C, strain iki3, hits give low values",1.01
same,normalized growth,"locus YLR418C, strain cdc73, hits give low values",0.855
same,normalized growth,"locus YML016C, strain PPZ1, hits give low values",0.985
same,normalized growth,"locus YML032C, strain rad52, hits give low values",0.951
same,normalized growth,"locus YML120C, strain ndi1, hits give low values",0.997
same,normalized growth,"locus YML124C, strain tub3, hits give low values",0.981
same,normalized growth,"locus YMR058W, strain fet3, hits give low values",1.01
same,normalized growth,"locus YMR078C, strain ctf18, hits give low values",0.976
same,normalized growth,"locus YMR125W, strain sto1, hits give low values",1.01
same,normalized growth,"locus YMR129W, hits give low values",1
same,normalized growth,"locus YMR205C, strain PFK2, hits give low values",0.991
same,normalized growth,"locus YMR223W, strain ubp8, hits give low values",0.95
same,normalized growth,"locus YMR231W, strain pep5, hits give low values",0.995
same,normalized growth,"locus YMR263W, strain SAP30, hits give low values",0.97
same,normalized growth,"locus YMR307W, strain GAS1, hits give low values",0.787
same,normalized growth,"locus YNL067W, strain RPL9B, hits give low values",0.968
same,normalized growth,"locus YNL071W, strain lat1, hits give low values",1
same,normalized growth,"locus YNL128W, strain TEP1, hits give low values",1.01
same,normalized growth,"locus YNL183C, strain NPR1, hits give low values",0.913
same,normalized growth,"locus YNL209W, strain ssb2, hits give low values",0.999
same,normalized growth,"locus YNL233W, strain BNI4, hits give low values",0.908
same,normalized growth,"locus YNL248C, strain rpa49, hits give low values",1.01
same,normalized growth,"locus YNL250W, strain rad50, hits give low values",0.997
same,normalized growth,"locus YNL271C, strain bni1, hits give low values",0.98
same,normalized growth,"locus YNL298W, strain CLA4, hits give low values",0.965
same,normalized growth,"locus YNL307C, strain MCK1, hits give low values",0.903 (active)
same,normalized growth,"locus YNL322C, strain KRE1 (second series), hits give low values",1.01
same,normalized growth,"locus YNR049C, strain mso1, hits give low values",1
same,normalized growth,"locus YNR052C, strain pop2, hits give low values",0.977
same,normalized growth,"locus YOL012C, strain htz1",0.766
same,normalized growth,"locus YOL147C, strain pex11, hits give low values",0.96
same,normalized growth,"locus YOR001W, strain rrp6, hits give low values",1.01
same,normalized growth,"locus YOR061W, strain CKA2, hits give low values",1
same,normalized growth,"locus YOR069W, strain VPS5, hits give low values",0.995
same,normalized growth,"locus YOR070C, strain gyp1, hits give low values",1.02
same,normalized growth,"locus YOR080W, strain dia2, hits give low values",1.01
same,normalized growth,"locus YOR083W, strain WHI5, hits give low values",0.99
same,normalized growth,"locus YOR106W, strain vam3, hits give low values",0.989
same,normalized growth,"locus YOR136W, strain idh2, hits give low values",0.976
same,normalized growth,"locus YOR144C, strain elg1, hits give low values",0.979
same,normalized growth,"locus YOR184W, strain ser1, hits give low values",0.887
same,normalized growth,"locus YOR231W, strain MKK1, hits give low values",0.949
same,normalized growth,"locus YOR265W, strain rbl2, hits give low values",1.01
same,normalized growth,"locus YOR270C, strain vph1, hits give low values",0.945
same,normalized growth,"locus YOR290C, strain snf2, hits give low values",0.986
same,normalized growth,"locus YOR316C, strain cot1, hits give low values",0.991
same,normalized growth,"locus YPL051W, strain arl3, hits give low values",0.997
same,normalized growth,"locus YPL078C, strain atp4, hits give low values",0.991
same,normalized growth,"locus YPL106C, strain sse1, hits give low values",0.948
same,normalized growth,"locus YPL240C, strain hsp82, hits give low values",0.994
same,normalized growth,"locus YPL241C, strain CIN2, hits give low values",1.01
same,normalized growth,"locus YPL256C, strain CLN2, hits give low values",0.904
same,normalized growth,"locus YPR119W, strain clb2, hits give low values",0.982
same,normalized growth,"locus YPR141C, strain kar3, hits give low values",0.979
same,normalized growth,"locus YPR163C, strain tif3, hits give low values",0.866 (active)
same,normalized growth,"locus YPR167C, strain met16, hits give low values",0.955
same,normalized growth,"strain wtn01, hits give low values",0.942
